From PubChem BioAssay (Tox21) come the findings set out here.

SMILES strings stand for the structures. Values joined by “and” are separate entries in the source; they are usually repeats but may differ in a detail not shown here. Identical values can stand only once. Results filed as inconclusive are left out. A call without a number means that no potency is given here. Where a structure was tested more than once in an assay, its records may differ in their call. Active and inactive are the calls of the source. Calls follow the shape of the full dose curve.
Potency is read from the fitted curve at half-maximal effect.

The assay in a line: qHTS assay for small molecule agonists of the p53 signaling pathway (AID 651631). Also: nearly all actives have a fitted effect of over 15% in size. Particulars: HCT-116 p53RE-bla reporter, beta-lactamase FRET ratio, 16 h; series mostly up to 73.3 µM. From the text: U.S. Tox21 Program National Center for Advancing Translational Sciences [NCATS] NIH Chemical Genomics Center [NCGC] U.S. Environmental Protection Agency [EPA] National Institutes of Environmental Health Sciences [NIEHS] National Toxicology Program [NTP] U.S. Food and Drug Administration [FDA] Tox21 Assay Overview: p53, a tumor suppressor protein, is activated following cellular insult, including DNA damage and other cellular stresses. The activation of p53 regulates cell fate by inducing DNA repair, cell cycle arrest, apoptosis, or cellular senescence. The activation of p53, therefore, is a good indicator of DNA damage and other cellular stresses. The CellSensor p53RE-bla HCT-116 cell line (Invitrogen) contains a stably integrated beta-lactamase reporter gene under control of the p53 response elements. The activation of the reporter gene under culture conditions can be detected by fluorescence intensity. This cell line was used to screen the Tox21 compound library in a 1536-well plate format and to identify agonists that activate the p53 signaling pathway.
Tox21 Assay Protocol Summary: The p53RE-bla cells were dispensed at 4,000 cells/5 ul/well in 1536-well black wall/clear bottom plates using a Multidrop dispenser. After the assay plates were incubated at a 37 C/5% CO2 incubator for 5 hours, 23 nL of compounds dissolved in DMSO, positive controls or DMSO only was transferred to the assay plate by a pin tool. The plates were incubated at 37 C for 16 hours. After 1 uL of LiveBLAzerTM B/G FRET substrate was added using a Flying Reagent Dispenser, the plates were incubated at room temperature for 2 hours, and fluorescence intensity was measured by an Envision plate reader.
As to `CCCCC(CC)COC(=O)c1ccc(C(=O)OCC(CC)CCCC)c(C(=O)OCC(CC)CCCC)c1` (stereo not given), the Potency result was “inactive”.

For the compound `CCOC(=S)S`, the Potency result is “inactive”.

As for `COP(=O)(OC)OC`, the Potency result was “inactive”.

Regarding `CC(C)N(C(=O)SCC(Cl)=C(Cl)Cl)C(C)C`, the Potency result was “inactive”.

Turning to `CCC(=O)O[C@H]1CC[C@H]2[C@@H]3CCC4=CC(=O)CC[C@]4(C)[C@H]3CC[C@]12C`, the Potency result is “inactive”.

Turning to `C[C@]12CCC(=O)C(O)=C1CC[C@@H]1[C@@H]2CC[C@]2(C)C(=O)CC[C@@H]12`, the Potency result is “inactive”.

`CC(O)CCO` (stereo not given): the Potency entry was “inactive”.

Take `CCOc1cc(Oc2ccc(C(F)(F)F)cc2Cl)ccc1[N+](=O)[O-]`: the Potency result is “inactive”.

`Cc1ccc(OP(=O)(Oc2ccc(C)cc2)Oc2ccc(C)cc2)cc1`: the Potency result was “inactive”.

Turning to `O=[N+]([O-])c1ccc(O)c([N+](=O)[O-])c1`, the Potency result was “inactive”.

For `O=[N+]([O-])c1cccc2ccccc12`, the Potency result was “inactive”.

Turning to `Cc1cc(Cl)ccc1OCCCC(=O)O`, the Potency result was “inactive”.

Turning to `O=[N+]([O-])c1c(Cl)c(Cl)c(Cl)c(Cl)c1Cl`, the Potency entry is “inactive”.

Regarding `C=CC(=O)OCCO`, the Potency result was “inactive”.

For the compound `c1ccc(NNc2ccccc2)cc1`, the Potency entry is “inactive”.

Turning to `CCCCCCCCOC(=O)c1ccccc1C(=O)OCCCCCCCC`, the Potency result was “inactive”.

With `CC(C)(OOC(C)(C)c1ccccc1)c1ccccc1`, the Potency entry is “inactive”.

On to `CC1(C)C(C=C(Cl)Cl)C1C(=O)OC(C#N)c1cccc(Oc2ccccc2)c1` (stereo not given), for which the Potency entry was “inactive”.

With `O=C(O)CC[N+](=O)[O-]`, the Potency entry was “inactive”.

On to `CCC(C)c1cc([N+](=O)[O-])cc([N+](=O)[O-])c1O` (stereo not given), for which the Potency entry is “inactive and 864 nM (active)”.

On to `CC(C)c1ccc(CO)cc1`, for which the Potency result is “inactive”.

`COP(=S)(OC)Oc1cc(Cl)c(Cl)cc1Cl`: the Potency result is “inactive”.

For `c1ccc(-c2cccc(-c3ccccc3)c2)cc1`, the Potency entry is “inactive”.

Turning to `COP(=S)(OC)Oc1ccc([N+](=O)[O-])cc1`, the Potency entry was “inactive”.

For `Nn1cnnc1`, the Potency result is “inactive”.

As for `c1ccc(N=Nc2ccccc2)cc1`, the Potency result was “inactive”.

Regarding `Oc1c(Cl)c(Cl)c(Cl)c(Cl)c1Cl`, the Potency was 3.37 µM (active) and 3.43 µM (active).

`CCOC(=O)C(C)OC(=O)c1cc(Oc2ccc(C(F)(F)F)cc2Cl)ccc1[N+](=O)[O-]` (stereo not given): the Potency result is “inactive”.

Regarding `N#CCCCl`, the Potency result is “inactive”.

For `Oc1cc(Cl)ccc1Cl`, the Potency result is “inactive”.

Consider `O=P(Oc1ccccc1)(Oc1ccccc1)Oc1ccccc1`, for which the Potency entry was “inactive”.

As to `C=CCc1ccc2c(c1)OCO2`, the Potency result is “inactive”.

As for `NNC(=S)NN`, the Potency entry was “inactive”.

With `ClC1C(Cl)C(Cl)C(Cl)C(Cl)C1Cl` (stereo not given), the Potency entry was “inactive”.

Take `S=C1NCCN1`: the Potency result was “inactive”.

As to `CCCCN(CCCC)N=O`, the Potency entry was “inactive”.

With `CN(C)C(=O)Nc1ccc(Cl)cc1`, the Potency result is “inactive”.

Regarding `Nc1ccc(Cl)cc1N`, the Potency was 19.3 µM (active).

Turning to `C=C(C)C(=O)OCC1CO1` (stereo not given), the Potency result is “inactive”.

With `CCOP(=S)(OCC)O/N=C(\C#N)c1ccccc1`, the Potency result is “inactive”.
